USP28 block: inhibitors of human USP28 deubiquitinase; AID 1645857; hit rate 3% among 47,000; inhibition, % at 25 µM; Q96RU2; purified USP28, Ub-rhodamine cleavage fluorescence, 30 min
Target sequence (Q96RU2 whole entry, looked up): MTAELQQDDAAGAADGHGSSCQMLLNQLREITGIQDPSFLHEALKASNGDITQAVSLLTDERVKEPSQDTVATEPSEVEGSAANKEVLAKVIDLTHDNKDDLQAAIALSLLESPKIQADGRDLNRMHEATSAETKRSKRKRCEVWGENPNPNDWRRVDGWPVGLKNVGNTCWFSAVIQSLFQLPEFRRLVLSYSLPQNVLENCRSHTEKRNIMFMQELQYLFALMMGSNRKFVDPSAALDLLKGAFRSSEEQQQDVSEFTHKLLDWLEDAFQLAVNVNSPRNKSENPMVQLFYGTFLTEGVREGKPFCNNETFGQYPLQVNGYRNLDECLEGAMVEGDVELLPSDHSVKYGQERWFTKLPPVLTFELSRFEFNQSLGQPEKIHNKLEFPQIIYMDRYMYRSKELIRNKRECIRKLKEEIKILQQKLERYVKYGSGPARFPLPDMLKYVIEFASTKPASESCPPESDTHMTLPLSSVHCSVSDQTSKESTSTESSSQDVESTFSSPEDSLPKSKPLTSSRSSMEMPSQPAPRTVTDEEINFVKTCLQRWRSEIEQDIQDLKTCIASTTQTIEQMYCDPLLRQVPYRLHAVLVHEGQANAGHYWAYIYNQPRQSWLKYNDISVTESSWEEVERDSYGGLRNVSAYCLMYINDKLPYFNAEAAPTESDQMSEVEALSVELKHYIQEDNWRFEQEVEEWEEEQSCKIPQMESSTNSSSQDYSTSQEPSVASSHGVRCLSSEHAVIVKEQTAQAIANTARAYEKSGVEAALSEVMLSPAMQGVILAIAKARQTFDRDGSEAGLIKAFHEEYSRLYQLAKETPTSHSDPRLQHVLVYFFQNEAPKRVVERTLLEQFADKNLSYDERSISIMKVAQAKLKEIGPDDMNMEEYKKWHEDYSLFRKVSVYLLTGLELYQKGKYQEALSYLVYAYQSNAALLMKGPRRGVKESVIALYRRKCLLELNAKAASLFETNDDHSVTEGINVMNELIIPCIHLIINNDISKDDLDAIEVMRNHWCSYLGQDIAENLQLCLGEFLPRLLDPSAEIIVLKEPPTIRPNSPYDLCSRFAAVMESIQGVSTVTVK
USP17 inh: human USP17-like deubiquitinase inhibition. inhibition, % at 50 µM. purified USP17, Ub-rhodamine cleavage fluorescence, 3 h. hit rate 6.5% among 47,000. A8MUK1
USP30 block: inhibitors of human USP30 deubiquitinase | inhibition, % at 25 µM | hit rate 5.3% among 47,000 | purified USP30, Ub-rhodamine cleavage fluorescence
Active calls of the source: *. In the library only some 11% were active in any assay of this set; here they are far more common. No stated cut-off is given here; in the data, active means inhibition above about 30%; inactive means the rest.

`COc1cccc(-n2c(=O)[nH]c3c(C(N)=O)nc(C4CCCCC4)nc32)c1` gave USP28 block -35, USP17 inh -27 and USP30 block -202.
`Cc1cccc(C(=O)Nc2c(C(=O)NCc3ccccn3)[nH]c3ccccc23)c1` gave USP28 block -17, USP17 inh -19 and USP30 block -26.
`CCOc1ccc2nc(SC3CCOC3=O)sc2c1` (centres undefined) gave USP28 block 10, USP17 inh -21 and USP30 block -27.
`Cc1cccc(OCC(=O)NCc2cc(-c3ccccc3F)on2)c1` gave USP28 block 18, USP17 inh 42* and USP30 block 42*.
COCCOc1ccc(NC(=O)NCc2nc(C)cs2)cn1 was read as USP28 block -180, USP17 inh -152 and USP30 block inactive.
Screening COc1ccccc1C1CNCCN1C(=O)C1CCC(F)(F)CC1 (centres undefined) returned USP28 block -42, USP17 inh 0 and USP30 block 17.
Fc1cccc(-c2ccc3c(C4CCCN4c4ncccn4)nnn3c2)c1 (centres undefined) was read as USP28 block -21, USP17 inh -29 and USP30 block -50.
`CCN(C(=O)c1cccc(NC(=O)c2ccccc2)c1)c1ccccc1` gave USP28 block 3, USP17 inh -24 and USP30 block 1.
`N#Cc1cccc(NC(=O)COC(=O)c2ccccc2OCc2ccc(Cl)cc2)c1` gave USP28 block 8, USP17 inh -4 and USP30 block 6.
Cc1ccc(-c2cc(C(=O)Nc3ccc(S(N)(=O)=O)cc3)[nH]n2)c(O)c1 was read as USP28 block 48*, USP17 inh 39* and USP30 block 32*.
For O=C(NCc1nc(-c2ccc3c(c2)[nH]c(=O)n3C2CCCC2)no1)c1ccccc1 the results were USP28 block 0, USP17 inh 58* and USP30 block -55.
`Cc1ccc(C(=O)N2CCN(C(=O)c3cc4ccccc4[nH]3)CC2)cc1` gave USP28 block 15, USP17 inh 37* and USP30 block 26.
Screening Cc1nc(C)c(-c2nc(-c3ccc4c(c3)[nH]c(=O)n4C3CCCC3)no2)s1 returned USP28 block -102, USP17 inh -11 and USP30 block -334.
Screening Cc1nccc(-c2ccc3c(c2)OCO3)n1 returned USP28 block 1, USP17 inh 5 and USP30 block -63.
O=c1c2cc([N+](=O)[O-])ccc2nc(CN2CCC(Cc3ccccc3)CC2)n1-c1ccccc1F was read as USP28 block -1, USP17 inh -6 and USP30 block -31.
`CC1Oc2ccccc2N(Cc2nc(-c3ccccc3)no2)C1=O` (centres undefined) gave USP28 block 7, USP17 inh 40* and USP30 block 3.
Screening O=C(c1ccc(F)cc1)N1CCC(c2ccnc(Nc3cnccn3)n2)C1 (centres undefined) returned USP28 block -13, USP17 inh -4 and USP30 block -29.
`c1ccc(-c2nnc3ccc(SCc4ccccn4)nn23)cc1` gave USP28 block 31*, USP17 inh 0 and USP30 block 24.
CC1CCN(c2nnc(-c3nc(C4CC4)no3)c3ccccc23)CC1 was read as USP28 block 22, USP17 inh 21 and USP30 block 57*.
Screening COc1ccc(-n2cc(C(=O)NC(C)c3ccc4c(c3)OCCO4)c3ccccc3c2=O)cc1 (centres undefined) returned USP28 block 25, USP17 inh 22 and USP30 block 36*.
`CCOC(=O)c1cc2c(ccn2C)n1Cc1ccc2ccccc2n1` gave USP28 block -1, USP17 inh 2 and USP30 block -156.
`O=C(CCCCCn1c(=O)c2sccc2n(CC(=O)c2ccc(Cl)c(Cl)c2)c1=O)NCc1ccc2c(c1)OCO2` gave USP28 block 3, USP17 inh 20 and USP30 block 6.
Screening Cc1ccccc1CC(=O)NC1(c2nc(-c3cccnc3)no2)CCCCC1 returned USP28 block -1, USP17 inh 0 and USP30 block 0.
Cc1nc2c(c(=O)[nH]1)CCN(CC1CCCCC1)C2 was read as USP17 inh -28.
`O=C(CSc1nc2cc(S(=O)(=O)Nc3cccc(Cl)c3)ccc2o1)NC1CC1` gave USP28 block -6, USP17 inh -10 and USP30 block -9.
Screening COc1cccc(OC)c1C(=O)Nc1cccc(N2CCCCC2=O)c1 returned USP28 block -2, USP17 inh -1 and USP30 block -6.
For CC(CCc1ccccc1)NC(=O)C(=O)c1cn(CC(=O)N2CCOCC2)c2ccccc12 (centres undefined) the results were USP28 block 9, USP17 inh 44* and USP30 block 50*.
Cc1cc(C)nc(C2CN(C(=O)CN3CCCCCC3=O)CCO2)n1 (centres undefined) was read as USP28 block -4, USP17 inh -1 and USP30 block 10.
Screening NC(=O)CN1C(=O)CC(c2ccco2)S(=O)(=O)c2ccccc21 (centres undefined) returned USP28 block -21, USP17 inh -52 and USP30 block -100.

Screens as filed in PubChem.
